SNCA expr inhib: SNCA gene expression inhibition | HEK-293 SNCA-luciferase knock-in, luminescence, 24 h | Potency, µM (top dose mostly 57.2 µM), without a hit: top-dose activity change, negative = inhibition, usual class: inhibitors | actives 0.17% (n = 140,000);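 further: plate controls were DMSO cells for no effect and cell-free wells for full effect; nearly all actives have a fitted effect of over 45% in size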
3T3 cytotox: kills NIH 3T3 cells | NIH 3T3 viability, CellTiter-Glo ATP luminescence, 48-72 h | Potency, µM (highest dose often 96.7 µM), for inactives: at the highest dose activity change, negative = cytotoxicity, hits mostly inhibitors | actives 4.3% (n = 94,000) | AID 1345082; further: nearly all actives have a fitted effect of over 55% in size
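Cytotoxicity was measured by CellTiter-Glo ATP luminescence after 48 or 72 h compound exposure at 37 °C. Mouse NIH 3T3 fibroblasts were seeded at 400 cells/well and dosed by 23 nL pin transfer.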
SNCA viab count: counter-screen for SNCA expression inhibitors: cell viability; HEK-293-SNCA-luc viability, GF-AFC fluorescence, 24 h; Potency, µM (highest dose often 57.1 µM), without a hit: at the top dose activity change, negative = cytotoxicity, usual class: cytotoxic; actives 0.12% (n = 150,000); AID 1671193;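 further: 0% = DMSO-treated cells and -100% = medium-only wells without cells; nearly all actives have a fitted effect of over 30% in size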
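Cytotoxicity counterscreen: after 24 h compound treatment of genome-edited SNCA-luciferase HEK-293 cells, live-cell protease substrate GF-AFC read by fluorescence after 30 min; activity scaled between DMSO (0%) and medium-only (-100%), curves Hill-fitted.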
HEK293 tox: kills HEK 293 cells. HEK 293 viability, ATP luminescence (CellTiter-Glo), 48-72 h. Potency, µM (titrated, usually from 115 µM), for the others: at the highest dose activity change, negative = cytotoxicity, most hits filed as inhibitors. actives 6.6% (n = 94,000). AID 1345083; further: nearly all actives have a fitted effect of over 60% in size
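ATP-coupled CellTiter-Glo luminescence served as viability read-out, recorded 10 min after reagent addition at room temperature. HEK 293 cells, 250 cells/well, had been incubated with pintool-transferred compound for 48 or 72 hr at 37 degree Celsius.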
NPR1 antag: human Npr1 receptor antagonism; Potency, µM (top dose mostly 46.3 µM), for inactives: top-dose activity change, negative = inhibition, most hits filed as inhibitors; actives 1.6% (n = 76,000); AID 1347048; HEK293 hNpr1 GloSensor cGMP, ANP-stimulated luminescence; calls by dose curve; further: nearly all actives have a fitted effect of over 60% in size
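Compound pre-incubated 30 min at room temperature on GloSensor-loaded HEK293 cells stably carrying hNpr1 and the pGS-40F cGMP biosensor. Stimulation uses hNppA at 0.1 nM final; luminescence is taken at baseline and 20 min post-agonist.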
Luciferase inh: Photinus pyralis luciferase inhibition; purified P. pyralis luciferase, luminescence, biochemical; AID 1347043; actives 2.5% (n = 76,000); Potency, µM (highest dose often 115 µM), most hits filed as inhibitors; P08659; further: nearly all actives have a fitted effect of over 65% in size
Target sequence (P08659 whole entry, looked up): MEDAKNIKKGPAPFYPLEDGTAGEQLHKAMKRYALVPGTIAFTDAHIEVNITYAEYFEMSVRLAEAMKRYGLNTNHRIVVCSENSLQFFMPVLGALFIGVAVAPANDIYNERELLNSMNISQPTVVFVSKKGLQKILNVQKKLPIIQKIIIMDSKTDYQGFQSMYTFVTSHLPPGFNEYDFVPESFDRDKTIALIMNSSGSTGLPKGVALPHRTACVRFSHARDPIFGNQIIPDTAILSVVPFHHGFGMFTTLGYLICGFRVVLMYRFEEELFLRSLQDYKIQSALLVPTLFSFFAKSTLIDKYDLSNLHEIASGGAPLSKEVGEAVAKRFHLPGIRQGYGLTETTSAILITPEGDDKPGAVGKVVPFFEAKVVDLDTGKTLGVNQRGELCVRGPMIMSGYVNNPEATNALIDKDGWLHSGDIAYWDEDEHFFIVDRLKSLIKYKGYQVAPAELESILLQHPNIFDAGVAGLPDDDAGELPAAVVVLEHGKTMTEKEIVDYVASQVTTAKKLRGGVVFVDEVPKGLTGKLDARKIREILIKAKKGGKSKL
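Cell-free enzyme assay, 10nM P. pyralis luciferase, luciferin and ATP each at 10uM. Inhibition profiled over a 6-point titration, read as luminescence.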
Numbers without * were called inactive; i = inactive; ? = inconclusive; . = not tested or not shown; [ ] = another dose, or the depositor's remark. Hits are enriched below; roughly 7.2% of the tested compounds scored in any of these assays. Unless noted, the call rests on the fitted dose curve; in most records, active means well fitted curve in the direction sought with a large enough effect; inconclusive means small, poorly fitted or top-dose-only effect, or another doubt; inactive means no such curve, though single readings can be large; an effect the other way counts as inactive or inconclusive. Unless noted, on the % scale 0 is the no-effect control and ±100 the full control effect; potency means the concentration at half of the fitted maximal effect.

SMILES	SNCA expr inhib	3T3 cytotox	SNCA viab count	HEK293 tox	NPR1 antag	Luciferase inh
O=C1COc2ccc(-c3cc(F)cc(F)c3)nc2CN1Cc1ccccc1F	-22%[87.6 µM]	?	-10%[87.6 µM]	89µM*	1%[70.6 µM]	i
CC(=O)N1CCN(c2cc(-c3ccccc3)nc3c(C)noc23)CC1	5%[87.6 µM]	89µM*	0%[87.6 µM]	-18%[172 µM]	1%[70.6 µM]	i
O=C(c1ccc(Cl)cc1)N1CCn2c(nn(-c3ccc(Cl)cc3)c2=O)C1	?	-16%	7%	-23%	.	.
OC1CC(c2cc(NCCOc3ccccc3)ncn2)C1 (configuration not stated)	89%	?	5%	?	?	?
O=C(CCc1ccccc1)N1CCN(c2cc(-c3cccs3)[nH]n2)CC1	26%	?	1%	?	-5%	i
O=C(c1ccc(C(F)(F)F)cc1)N1CCC2(CC1)CCN(Cc1cccs1)c1ccccc1O2	19%	13µM*	-10%	25µM*	-11%	i
COC(=O)N1CCCC(C(=O)N2CCCC(c3nc4ncccc4[nH]3)C2)C1 (configuration not stated)	-1%	-7%	-15%	i	.	.
CC[C@H]1CN(S(=O)(=O)c2c(C)noc2C)CC[C@H]1CC(=O)NCc1cccc2ccccc12	-29%	?	-16%	22µM*	-19%	i
O=C(NCCOc1ccccc1)c1ccc2c(c1)OCCN(CCC(F)(F)F)C2	26%[87.6 µM]	-28%[138 µM]	-1%[87.6 µM]	?	-10%[70.6 µM]	40µM*
COc1cccc(-c2ccc(C(=O)N3CCC(NC(=O)c4ccccc4Cl)CC3)cc2)c1	9%	?	0%[12.5 µM]	40µM*	.	.
CN(CC[C@H]1CN(C(=O)c2ccc(C(F)(F)F)cc2)CC[C@H]1CC(=O)O)c1ccccc1	9%	35µM*	-4%	0%	3%	i
O=C(c1ccc2c(c1)OCO2)N1CCCC(n2cc(-c3nc(C4CC4)no3)nn2)C1 (configuration not stated)	-23%	?	4%	?	-4%	i
COc1ccc(-c2noc(CN(CC3CCC(=O)N3)C(C)C)n2)c(OC)c1OC (configuration not stated)	2%	3%	4%	-5%	18%	i
COc1ccc(-c2cc(C[C@@H]3CC[C@H](O)[C@@H](CN(Cc4ccccc4OC)Cc4ccccc4OC)O3)no2)cc1	?	?	?	?	10µM*	?
Cc1ccc(C(=O)COC(=O)c2cc(-c3ccc(Cl)cc3)nc3ccccc23)cc1	-2%	.	-2%	.	.	.
CN(C)CCNC(=O)c1nc2nc(-c3ccccc3)c(-c3ccccc3O)cc2n1C	33%[87.6 µM]	79µM*	-2%[87.6 µM]	?	?	i
CCCSc1ncc(Cl)c(C(=O)Nc2nc3ccc(OCC)cc3s2)n1	16%	.	16%	.	.	.
COc1ccc(CN(C(=O)c2ccco2)c2ccc(CC(=O)NCc3ccccc3)cc2)cc1	-21%	35µM*	-1%	?	-17%	i
Cc1cc(F)ccc1OCC(=O)c1ccc2c(c1)N(CC(=O)NC1CCCCC1)C(=O)CO2	23%	-21%	-26%	-30%	-1%	i
Cc1ccc(-c2cc(N3CCCN(C(=O)C(C)Oc4ccccc4)CC3)n[nH]2)cc1C (configuration not stated)	11%	?	-12%	?	-19%	i
NCCC(=O)N1CCC2(CC1)CN(C(=O)c1ccc(Cl)cc1)CCO2	4%	i	3%	0%	.	.
Cc1ccsc1-c1[nH]nc2ncc(-c3cccc(CO)c3)nc12	10%[87.6 µM]	?	-4%[87.6 µM]	79µM*	-6%[70.6 µM]	?
O=C(c1ccccc1)N1CCC2(CC1)CC(N(Cc1ccc(F)cc1)C1CC1)CCO2 (configuration not stated)	-8%	?	-8%	45µM*	-22%	i
COc1cccc(CN2CCCN(S(=O)(=O)c3ccccc3)CCC(=O)NCC2)c1OC	10%	?	0%	-21%	-10%	i
COCCNc1ncc(-c2cccc(N[S+](C)(=O)[O-])c2)c2c1OCC2	101%[87.6 µM]	?	-1%[87.6 µM]	?	3%[70.6 µM]	63µM*
SMILES	SNCA expr inhib	3T3 cytotox	SNCA viab count	HEK293 tox	NPR1 antag	Luciferase inh
O=C1NCc2ccccc2CC12CCN(Cc1cc(F)ccc1O)C2 (configuration not stated)	-10%	-7%	2%	-19%	.	.
COCCNC[C@@H]1C=C(C)[C@H](Cc2nnc(-c3ccc(OC)cc3)o2)C[C@H]1C(C)C	?	28µM*	32µM*	28µM*	1%[70.6 µM]	i
COc1ccc(-c2cc(N3CCCC(NC(=O)c4cccc(NC(C)=O)c4)C3)n[nH]2)cc1 (configuration not stated)	63%	?	-3%	?	-6%	28µM*
COc1ccc(Cn2c(C3CCN(C(=O)Cc4ccccc4)CC3)n[nH]c2=O)cc1	19%	-2%	-2%	5%	0%	i
CCOC(=O)[C@@H]1CN(C(=O)CCc2ccccc2)[C@H]2c3ccc(OC)cc3O[C@@H]12	.	?	.	-29%	.	.
O=C(CNC(=O)c1cccc(-c2ccsc2)c1)NCc1ccccc1F	9%	-10%	11%[12.5 µM]	i	.	.
CS(=O)(=O)N1CCCCC1c1nc(CCOCC2CCCC2)no1 (configuration not stated)	?	-11%	-4%[12.5 µM]	?	0%	i
O=C(NCCN1CCCC1)C1Cn2cccc2C(=O)N1Cc1ccccc1 (configuration not stated)	-11%	-6%	4%	i	-8%	i
O=c1cc(-c2cccnc2)oc2c(-c3cccc(F)c3)nccc12	9%[87.6 µM]	?	-15%[87.6 µM]	-11%[172 µM]	0%[70.6 µM]	i
Cc1ccc(Nc2ccnc(N3CCCC(C(=O)NCc4cccc(Cl)c4)C3)n2)cc1 (configuration not stated)	?	?	-4%[12.5 µM]	?	.	.
COc1ccc(NC(=O)Cn2cccc2-c2nc(-c3ccccc3)no2)cc1OC	?	32µM*	-33%	32µM*	5%	i
CC(C)(C)c1ccnc(N[C@H]2CO[C@H]3[C@@H]2OC[C@@H]3NS(=O)(=O)c2cccs2)n1	?	79µM*	-24%[87.6 µM]	?	10µM*	?
COc1ccc(-n2c(=O)c3c(n2Cc2ccccc2)CN(C(=O)C2CCC(OC)CC2)CC3)cc1 (configuration not stated)	-13%	?	2%	-6%	1%	i
CCCc1nc(C(=O)NCc2ccc(-n3ccnc3C)cc2)cs1	3%	?	?	20µM*	-27%	i
CN1CCC(N[C@H]2C[C@@H](Cc3cc(-c4ccc(F)cc4)on3)C2(C)C)CC1	?	7.1µM*	?	8.9µM*	?	63µM*
O=C(c1cccc(F)c1)N1CCCC(c2noc(COc3ccccc3F)n2)C1 (configuration not stated)	25%	?	-7%	71µM*	-7%	i
N#Cc1ccccc1Nc1ccnc(N2CC3CCC(C2)N3CC(F)(F)F)n1	-5%	-24%	-13%	?	.	.
